# Assay results taken from PubChem BioAssay (NCATS).
# Results filed as inconclusive are left out. Entries that show only a call come without a potency. Values without a mark were called inactive. Active and inactive are the calls of the source. The call rests on the fitted dose curve; in most records, active means well fitted curve in the direction sought with a large enough effect; inconclusive means small, poorly fitted or top-dose-only effect, or another doubt; inactive means no such curve, though single readings can be large; an effect the other way counts as inactive or inconclusive. *1 amine or outer side, *2 acyl side, *3 side chain or, on linkers, in order; H or OH if unused. Where a SMILES comes first, the peptide text is derived from it. [ ]: non-standard residue; d: D form. X4 = CC(C)=CCc1cc(C(O)C(N[*:1])C(=O)[*:2])ccc1O
# Tests used:
# [1] = tested on: NIH3T3; assay: qHTS assay to identify novel small-molecules to repurpose for Merkel cell carcinoma treatment (AID 1296009); details: MCC and control cell lines, CellTiter-Glo viability, 72 h; at 44.8 µM (top of the series) unless noted; further: nearly all actives have a fitted effect of over 60% in size
# How it was run: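 72 hr, 37 degree celsius; NPC 8-pt / MIPE 11-pt dose response; compound pinned in DMSO; CellTiter-Glo, 10 min RT, luminescence; normalized to no-cell and DMSO controls.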
# [2] = tested on: C33A; assay: Primary qHTS to identify gynecologic anti-cancer compounds using libraries of approved drugs and bioactive compounds (AID 1345084); details: Gynecologic cancer cell panel viability, ATPlite luminescence, 48 h; series mostly up to 57.5 µM; further: nearly all actives have a fitted effect of over 55% in size; further: potency means the concentration at half of the fitted maximal effect
# How it was run: (§1)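 Cells, 1,000 per well, plated 16 h, then exposed 48 h at 37 C to compounds. Viability by ATPlite luminescence after 15 min at room temperature.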
# [3] = tested on: CASKI; assay: as above; details: Gynecologic cancer cell panel viability, ATPlite luminescence, 48 h; series mostly up to 57.5 µM
# How it was run: as §1
# [4] = tested on: Es-2; assay: as above; details: Gynecologic cancer cell panel viability, ATPlite luminescence, 48 h; series mostly up to 57.5 µM
# How it was run: as §1
# [5] = tested on: HeLa; assay: as above; details: Gynecologic cancer cell panel viability, ATPlite luminescence, 48 h; series mostly up to 57.5 µM
# How it was run: as §1
# [6] = tested on: Hek293T; assay: as above; details: Gynecologic cancer cell panel viability, ATPlite luminescence, 48 h, control line for the selectivity index; series mostly up to 57.5 µM
# How it was run: as §1
# [7] = tested on: CAOV3; assay: as above; details: Gynecologic cancer cell panel viability, ATPlite luminescence, 48 h; series mostly up to 57.5 µM
# How it was run: as §1
structure (smiles),measurement,setting,value
Cn1nnc(-c2ccc(-c3ccc(N4C[C@H](CO)OC4=O)cc3F)cn2)n1,outcome,[1],inactive
same,Potency,[2],inactive
same,Potency,[3],inactive
same,Potency,[4],inactive
same,Potency,[5],inactive
same,Potency,[6],inactive
CNC(C)C(=O)NC(C(=O)N1CCCC1c1nc(C(=O)c2ccc(F)cc2)cs1)C1CCCCC1 (stereo not drawn),outcome,[1],inactive
same,Potency,[2],inactive
same,Potency,[3],inactive
same,Potency,[4],inactive
same,Potency,[5],inactive
same,Potency,[6],inactive
C=C1C(=O)O[C@H](CCC)[C@H]1C(=O)O,outcome,[1],inactive
same,Potency,[7],inactive
same,Potency,[4],inactive
same,Potency,[5],inactive
same,Potency,[6],inactive
CC(C)=CCc1cc(C(O)C2NC(=O)CNC(=O)C(Cc3c[nH]c4ccccc34)NC(=O)C3CCCN3C(=O)CNC(=O)C(C(C)C)NC(=O)CNC2=O)ccc1O (stereo not drawn) (cyclo(G[X4]GVGPW); configuration not given here),outcome,[1],inactive [at 9.27 µM]
same,"activity change, negative = cytotoxicity",[2],7.59% [at 11.6 µM]
same,"activity change, negative = cytotoxicity",[7],-21.2% [at 11.6 µM]
same,"activity change, negative = cytotoxicity",[3],-0.505% [at 11.6 µM]
same,"activity change, negative = cytotoxicity",[4],0.641% [at 11.6 µM]
same,"activity change, negative = cytotoxicity",[5],5.32% [at 11.6 µM]
same,"activity change, negative = cytotoxicity",[6],-0.92% [at 11.6 µM]
Cc1cccc2c1NC(=O)C2(c1ccc(O)cc1)c1ccc(O)cc1,Potency,[2],inactive
same,Potency,[7],inactive
same,Potency,[3],inactive
same,Potency,[4],inactive
Cc1ccccc1C#Cc1ccc(CCC(=O)O)cc1,Potency,[2],inactive
COC(=O)c1cc(OC)c(O[C@@H]2O[C@@H](C)[C@H](O)[C@@H](O)[C@H]2O)c(OC)c1,Potency,[2],inactive
same,Potency,[7],inactive
same,Potency,[3],inactive
same,Potency,[4],inactive
same,Potency,[5],inactive
same,Potency,[6],inactive
C[C@@H]1O[C@@H](OC[C@H]2O[C@@H](OC(CCCCc3ccc(O)cc3)CCc3ccc(O)cc3)[C@H](O)[C@@H](O)[C@@H]2O)[C@H](O)[C@H](O)[C@H]1O (stereo partly drawn),Potency,[2],inactive
same,Potency,[7],inactive
same,Potency,[3],inactive
same,Potency,[4],inactive
same,Potency,[5],inactive
same,Potency,[6],inactive
C/C=C/C(O)C1OC(=O)CC1Nc1ccc(C(=O)O)cc1 (stereo not drawn),Potency,[2],inactive
same,Potency,[7],inactive
same,Potency,[3],inactive
same,Potency,[4],inactive
same,Potency,[5],inactive
same,Potency,[6],inactive
COc1ccc(C[C@H](N)C(=O)N[C@@H]2[C@H](O)[C@H](n3cnc4c(N(C)C)ncnc43)O[C@@H]2CO)cc1,Potency,[2],3160 nM (active)
same,Potency,[7],1580 nM (active)
same,Potency,[3],2240 nM (active)
same,Potency,[4],2510 nM (active)
same,Potency,[5],1260 nM (active)
same,Potency,[6],2240 nM (active)
CC1=CC2/C=C(\C)CC[C@@H](O)[C@@H](O)[C@@H]3O[C@@H]3C(=O)[C@]23C(=O)N[C@@H](CC(C)C)[C@@H]3[C@@H]1C (stereo partly drawn),Potency,[2],inactive
same,Potency,[7],inactive
same,Potency,[3],inactive
same,Potency,[4],inactive
same,Potency,[5],inactive
same,Potency,[6],inactive
CC(NC(=O)CCc1nc2ccccc2c(=O)[nH]1)c1ccccc1 (stereo not drawn),Potency,[2],inactive
same,Potency,[7],inactive
same,Potency,[3],inactive
same,Potency,[4],inactive
same,Potency,[5],inactive
same,Potency,[6],inactive
CN[C@@H]1[C@H](O[C@H]2[C@H](O[C@@H]3[C@@H](O)[C@H](O)[C@@H](N=C(N)N)[C@H](O)[C@H]3N=C(N)N)O[C@@H](C)[C@]2(O)C=O)O[C@@H](CO)[C@H](O)[C@H]1O,Potency,[2],inactive
same,Potency,[7],inactive
same,Potency,[3],inactive
same,Potency,[4],inactive
same,Potency,[5],inactive
same,Potency,[6],inactive
C[C@@H]1O[C@@H](O[C@H]2[C@H](O[C@H]3CC[C@@]4(C)C(CC[C@]5(C)C4C=C[C@]46OC[C@@]7(CCC(C)(C)C[C@H]74)[C@@H](O)C[C@]65C)[C@]3(C)CO)O[C@H](CO)[C@@H](O)[C@@H]2O[C@@H]2O[C@H](CO)[C@@H](O[C@@H]3O[C@@H](C)[C@H](O)[C@@H](O)[C@H]3O)[C@H](O)[C@H]2O)[C@H](O)[C@H](O)[C@H]1O (stereo partly drawn),"activity change, negative = cytotoxicity",[2],-24.9% [at 11.6 µM]
same,"activity change, negative = cytotoxicity",[7],-6.89% [at 11.6 µM]
same,"activity change, negative = cytotoxicity",[3],-6.58% [at 11.6 µM]
same,"activity change, negative = cytotoxicity",[4],-4.56% [at 11.6 µM]
same,"activity change, negative = cytotoxicity",[5],-11.4% [at 11.6 µM]
same,"activity change, negative = cytotoxicity",[6],-7.26% [at 11.6 µM]
CC1=CC(=O)C(=C(C)C)CC2C1CCC2(C)O (stereo not drawn),Potency,[2],inactive
same,Potency,[7],inactive
same,Potency,[3],inactive
same,Potency,[4],inactive
same,Potency,[5],inactive
same,Potency,[6],inactive
CC(C)C(CO)Nc1nc(Nc2ccc(C(=O)O)c(Cl)c2)c2ncn(C(C)C)c2n1 (stereo not drawn),Potency,[2],inactive
same,Potency,[7],inactive
same,Potency,[3],inactive
same,Potency,[4],inactive
same,Potency,[5],inactive
same,Potency,[6],inactive
COc1cc(/C=C/C(=O)OC[C@H]2O[C@@](CO)(O[C@H]3O[C@H](CO)[C@@H](O)[C@H](O)[C@H]3O)[C@@H](OC(=O)/C=C/c3ccc(O)c(OC)c3)[C@@H]2O)ccc1O,Potency,[2],inactive
same,Potency,[7],inactive
same,Potency,[3],inactive
same,Potency,[4],inactive
same,Potency,[5],inactive
same,Potency,[6],inactive
C=C1C(O)CC2C(C(=O)O)=COC(O[C@@H]3O[C@H](COC(=O)/C=C/c4ccc(O)cc4)[C@@H](O)[C@H](O)[C@H]3O)C12 (stereo partly drawn),Potency,[2],inactive
same,Potency,[7],inactive
same,Potency,[3],inactive
same,Potency,[4],inactive
same,Potency,[5],inactive
same,Potency,[6],inactive
CC1(C(=O)O)CCCC2(C)C3=CCC4CC3(CCC12)CC4CO (stereo not drawn),Potency,[2],inactive
same,Potency,[7],inactive
same,Potency,[3],inactive
same,Potency,[4],inactive
same,Potency,[5],inactive
same,Potency,[6],inactive
Cc1cc(C)c2c(N)c(C(=O)NCc3ccc(Cl)cc3)sc2n1,Potency,[2],inactive
same,Potency,[7],inactive
same,Potency,[3],inactive
same,Potency,[4],inactive
same,Potency,[5],inactive
same,Potency,[6],inactive
